Only some compounds are listed: those with a hit (about 2.9% of all), similar ones and a draw of the others.
ADAM10 inh: ADAM10 inhibition, QFRET primary screen | recombinant ADAM10, EDANS/DABCYL FRET peptide cleavage, 3 h | inhibition, % at 7 µM | 0.62% of 370,000 active | AID 720582;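 active = inhibition above a per-campaign cutoff equal to the mean of compounds falling between control-based bounds plus 3 SD, cut at about 20% in these data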;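 note: 0% = DMSO wells while the 100% control is not disclosed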
ADAM17 inh: inhibits human ADAM17; P78536; recombinant ADAM17, EDANS/DABCYL FRET peptide cleavage; inhibition, % at 6.95 µM; 0.83% of 370,000 active;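 active = inhibition above the mean of compounds lying between control limits plus 3 SD, set per campaign, cut at about 8.5% in these data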;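 note: 0% = DMSO-only wells as the low control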
PLC-beta3 inh: blocks human PLC-beta3 enzyme activity; 0.18% of 370,000 active; AID 720704; Purified PLC-beta3, fluorogenic substrate, fluorescence; inhibition, % at 12.2 µM; in the data active = inhibition above about 11%;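 note: 0% = median of compound wells on plate and 100% = full blocker control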
KLK7 zymogen act: activates the human kallikrein-7 zymogen. P49862. purified proKLK7, EDANS-DABCYL substrate fluorescence; 100% is mature enzyme control, 0% vehicle. activation, % at 7 µM. 0.9% of 370,000 active. AID 652039;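 active = activation above the mean of all tested compounds plus 3 SD, computed per campaign excluding outliers beyond control limits, cut at about 13% in these data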
PLCg1 inh: blocks human PLC-gamma1 enzyme activity; purified PLC-gamma1, fluorogenic substrate, fluorescence; inhibition, % at 12.2 µM; 0.84% of 370,000 active; AID 720700
PLCg1 ctr: counter-screen for PLC-beta3 inhibitors: inhibitors of human PLC-gamma1. shares compounds with PLCg1 inh. purified PLC-gamma1, fluorogenic substrate, fluorescence. inhibition, % at 12.3 µM. 3.1% of 3,300 active. AID 743258
PLCbeta3 conf: confirmation of human PLC-beta3 inhibitors; shares compounds with PLCg1 inh; purified PLC-beta3, fluorogenic substrate fluorescence; inhibition, % at 12.3 µM; 1% of 3,300 active; AID 743261; in the data active = inhibition above about 11%
Numbers without * were called inactive. Cut-off read from the data, not from the text of the source, unless noted: active = inhibition above about 9.5%; inactive = the rest.

O=C(c1ccc(Cl)cc1)N1CCN(c2ccc(F)cc2)CC1 was read as ADAM10 inh 13.6, ADAM17 inh 4.5, PLC-beta3 inh 4.6, KLK7 zymogen act -0.5, PLCg1 inh 10.5*, PLCg1 ctr -4.4 and PLCbeta3 conf 0.5.
`COc1ccc(C)cc1S(=O)(=O)Nc1ccccc1C` gave ADAM10 inh 12.7, ADAM17 inh 5.8, PLC-beta3 inh 10.0, KLK7 zymogen act -0.3, PLCg1 inh 11.4*, PLCg1 ctr -5.8 and PLCbeta3 conf -4.2.
`OCCCn1c(C2CCCN2c2nc(-c3ccc(F)cc3)cs2)nc2cc(C(F)(F)F)ccc21` (stereo not drawn) gave ADAM10 inh 11.7, ADAM17 inh 5.5, PLC-beta3 inh 5.1, KLK7 zymogen act 1.0 and PLCg1 inh 4.3.
`COc1ccc(CNCC(O)(c2ccccc2)c2ccccc2)cc1` gave ADAM10 inh 5.5, ADAM17 inh 8.2, PLC-beta3 inh -1.0, KLK7 zymogen act 0.3, PLCg1 inh 18.7*, PLCg1 ctr -4.4 and PLCbeta3 conf -1.3.
For COc1ccc(OCCNS(=O)(=O)c2ccc3oc4ccccc4c3c2)cc1 the results were ADAM10 inh 12.4, ADAM17 inh -3.1, PLC-beta3 inh -0.5, KLK7 zymogen act -0.4 and PLCg1 inh -59.2.
For C#Cc1ccc([C@H]2C=C(C(=O)NCc3ccccc3)O[C@@H](OCC)[C@@H]2CCCO)cc1 the results were ADAM10 inh 0.6, ADAM17 inh 0.1, PLC-beta3 inh -6.8, KLK7 zymogen act 0.2 and PLCg1 inh -3.5.
`Cc1ccc(S(=O)(=O)N=C2SCCCS2)cc1` gave ADAM10 inh 4.7, ADAM17 inh 7.4, PLC-beta3 inh 2.8, KLK7 zymogen act -0.1, PLCg1 inh 9.9*, PLCg1 ctr -2.7 and PLCbeta3 conf 1.1.
For COc1ccc(NC(=O)CN(C)CC(=O)NC(=O)NC2CCCCC2)cc1 the results were ADAM10 inh -25.7, ADAM17 inh 1.4, PLC-beta3 inh -11.2, KLK7 zymogen act -0.2 and PLCg1 inh 0.3.
For CN1C(=O)CSC1=NC12CC3CC(CC(C3)C1)C2 the results were ADAM10 inh 10.8, ADAM17 inh 5.6, PLC-beta3 inh 4.3, KLK7 zymogen act -0.1, PLCg1 inh 10.7*, PLCg1 ctr -10.2 and PLCbeta3 conf -3.4.
Screening N#CC1(C#N)C(C(N)=O)C1c1ccccc1 (stereo not drawn) returned ADAM10 inh -8.7, ADAM17 inh -1.5, PLC-beta3 inh -8.0, KLK7 zymogen act 0.4 and PLCg1 inh -7.5.
For CCCCOCCCNC(=O)C[C@H]1C(=O)N(Cc2ccc(OC)cc2)C2=CCCC[C@@]21C(=O)OCC the results were ADAM10 inh 3.8, ADAM17 inh 2.4, PLC-beta3 inh 1.5, KLK7 zymogen act 0.1 and PLCg1 inh 1.8.
For O=C(c1ccc(S(=O)(=O)N2CCCCCC2)cc1)N1CCN(c2ccccc2F)CC1 the results were ADAM10 inh -1.8, ADAM17 inh 4.2, PLC-beta3 inh -1.3, KLK7 zymogen act 0.0, PLCg1 inh 12.3*, PLCg1 ctr -3.9 and PLCbeta3 conf -1.3.
`CN(CC(=O)Nc1ccccc1)CC(=O)Nc1ccccc1Cl` gave ADAM10 inh -12.1, ADAM17 inh -1.9, PLC-beta3 inh -6.1, KLK7 zymogen act -0.4 and PLCg1 inh -2.5.
Screening CC(=O)Nc1ccc(NC(=O)C2CCCN(C(=O)c3ccc(Cl)cc3)C2)cc1 (stereo not drawn) returned ADAM10 inh 9.2, ADAM17 inh 3.6, PLC-beta3 inh 6.3, KLK7 zymogen act -0.1, PLCg1 inh 12.0*, PLCg1 ctr -2.0 and PLCbeta3 conf 0.0.
CS(=O)(=O)N(Cc1ccccc1)c1ccc(C(=O)NC2CCCCC2O)cc1 (stereo not drawn) was read as ADAM10 inh 10.4, ADAM17 inh 3.2, PLC-beta3 inh 3.9, KLK7 zymogen act -0.1, PLCg1 inh 9.5*, PLCg1 ctr -0.3 and PLCbeta3 conf -3.0.
Screening N#Cc1ccc(C23CC4(C2)[C@H](CN(Cc2ccc(-c5ccccc5)cc2)[C@@H]4c2ccccc2)C3c2ccc(C(F)(F)F)cc2)cc1 (stereo partly drawn) returned ADAM10 inh 5.6, ADAM17 inh 3.9, PLC-beta3 inh 10.9*, KLK7 zymogen act -0.5, PLCg1 inh 5.2, PLCg1 ctr -10.2 and PLCbeta3 conf -9.2.
`O=C1C(=C(I)I)c2ccccc2-c2ccccc21` gave ADAM10 inh -13.6, ADAM17 inh -2.6, PLC-beta3 inh -12.0, KLK7 zymogen act -2.6, PLCg1 inh 33.7*, PLCg1 ctr 39.1* and PLCbeta3 conf -1.6.
`CCOc1ccc(-n2c(SCC(=O)Nc3ccc4cn[nH]c4c3)nnc2-c2ccc(C(C)(C)C)cc2)cc1` gave ADAM10 inh 1.4, ADAM17 inh 1.7, PLC-beta3 inh 0.9, KLK7 zymogen act 0.1 and PLCg1 inh 0.2.
CNC(=O)C1Cc2c(-c3cccc(F)c3)ccnc2O1 (stereo not drawn) was read as ADAM10 inh 5.6, ADAM17 inh 6.7, PLC-beta3 inh 3.6, KLK7 zymogen act -0.4, PLCg1 inh 16.2*, PLCg1 ctr -3.8 and PLCbeta3 conf 0.7.
Screening Cn1c(=O)cc(C(=O)N/N=C/c2ccc(F)cc2)[nH]c1=O returned ADAM10 inh -5.4, ADAM17 inh -6.2, PLC-beta3 inh -6.0, KLK7 zymogen act -0.1, PLCg1 inh 9.6*, PLCg1 ctr -5.2 and PLCbeta3 conf -7.8.
C/C(C=NNC(=O)CSc1nnc(-c2ccccc2)n1-c1ccc(C)cc1)=C\c1ccco1 was read as ADAM10 inh 6.8, ADAM17 inh 4.3, PLC-beta3 inh -10.8, KLK7 zymogen act -0.5 and PLCg1 inh -1.0.
Cc1ccc2c(c1)[C@H]1[C@H](CO2)[C@H](c2ccccc2)[C@]2(C)C(=O)N(CC3CCCO3)CC(=O)N12 (stereo partly drawn) was read as ADAM10 inh 3.7, ADAM17 inh -0.6, PLC-beta3 inh 0.5, KLK7 zymogen act -0.1 and PLCg1 inh 1.6.
For Cc1oc2c(c(C)cc3oc(=O)c(CC(=O)N[C@@H](C)C(=O)O)c(C)c32)c1C the results were ADAM10 inh inactive, ADAM17 inh -117.5, PLC-beta3 inh inactive, KLK7 zymogen act 8.6 and PLCg1 inh inactive.
CNc1nc2c(c(=O)[nH]c(=O)n2C)n1CCCc1ccccc1 was read as ADAM10 inh -1.6, ADAM17 inh -2.8, PLC-beta3 inh -4.8, KLK7 zymogen act 0.6 and PLCg1 inh 0.7.
For CN(CCNC(=O)C1CCN(S(=O)(=O)c2cnc[nH]2)CC1)Cc1ccccc1 the results were ADAM10 inh -0.1, ADAM17 inh -4.3, PLC-beta3 inh 1.0, KLK7 zymogen act 0.6, PLCg1 inh 12.4*, PLCg1 ctr 8.1 and PLCbeta3 conf 9.4.
`CC1CC(Nc2ccccc2)=CC(=O)O1` (stereo not drawn) gave ADAM10 inh -477.1, ADAM17 inh -187.9, PLC-beta3 inh -246.3, KLK7 zymogen act 3.7 and PLCg1 inh -210.0.
Screening CS(=O)(=O)N(CC(=O)Nc1ccc(F)c(F)c1)c1cccc([N+](=O)[O-])c1 returned ADAM10 inh -16.3, ADAM17 inh 1.7, PLC-beta3 inh 4.2, KLK7 zymogen act 0.0 and PLCg1 inh 2.8.

Assay outcomes (PubChem)
